This excerpt belongs to a sample that is enriched for hits.
Pf Dd2 growth – inhibitors of Plasmodium falciparum Dd2 growth; 120,000 compounds, 4.3% hits; Potency, µM (highest dose often 28.9 µM), for inactives: at the top dose activity, negative = inhibition, actives largely listed as inhibitors; P. falciparum Dd2 growth, SYBR Green, 72 h; active = well fitted inhibition curve with a large enough effect;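 also: plate controls were DMSO vehicle for no effect and reference drug for full effect; nearly all actives have a fitted effect of over 65% in size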
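Infected erythrocytes (Dd2, 0.3% parasitemia, 2.5% hematocrit final) are added to compound in RPMI-1640/Albumax II medium, grown 72 h at 37C in low oxygen, then lysed with saponin/Triton-X containing SYBR Green and read by fluorescence.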
The depositor's hits bear a star; i = inactive; ! = a repeat was not active; [ ] = another dose, or the depositor's remark. Potency is read from the fitted curve at half-maximal effect.

SMILES	Pf Dd2 growth
O=C1NC2(CCCN(C(=O)c3cccnc3)C2)COc2ccccc21 (stereo not drawn)	i
COc1ccc(CN2CCC(C3CCN(S(C)(=O)=O)CC3)C2)cc1C (stereo not drawn)	i
Cc1cccc(OCC2(CNC(=O)C3CC3)C[C@@H](O)[C@@H](O)C2)n1 (stereo partly drawn)	-2%[44.1 µM]
O=C(Nc1ccc(-c2nnc3n2CCCC3)cc1)c1ccc[nH]c1=O	-2%
CCc1nnc(NC(=O)C2CC(=O)N(c3n[nH]c4ccccc34)C2)s1 (stereo not drawn)	-9%
CN(C)c1ncnc2sc3c(c12)CCN(Cc1ccco1)C3	4µM*
CCC(C)NC(=O)C1COC2(CCN(C(=O)c3cccc(OC)c3)CC2)N1C(=O)c1ccccc1C (stereo not drawn)	-17%
CNC(=O)CCn1ncc2cc(OCc3ccccc3-c3cc(F)ccc3C)ccc21	3.2µM*
COc1ccc(CN2CC[C@H]3COC(=O)N3c3ccc(OC)cc3C2)cc1	-20%[44.1 µM]
CCCN(CC1CCOC1)C(=O)NCc1ccc(F)cc1 (stereo not drawn)	13%[5.79 µM]
O=C1OCC2(CCN(Cc3ccccc3O)C2)N1Cc1ccccc1 (stereo not drawn)	10µM*
COc1ccc(-c2nc(C(C)C)nc3c2CCN(C(=O)c2ccccc2)CC3)cc1	-17%
CN1Cc2nc(-c3ccc4c(c3)OCO4)ccc2OCC1=O	-15%[44.1 µM]
O=C(NCC1CCCO1)c1cnc2c(c1)N(Cc1ccccc1)CCC2 (stereo not drawn)	i
COc1ccccc1-c1nnc([C@H]2CCN(Cc3cccnc3)C2)o1	13µM*
O=C(NCCc1ccc(Cl)cc1)c1nc(-c2ccccc2)c2ccccn12	-7%
CN1CCN(c2nc3c(c(=O)[nH]2)CCN(Cc2cc(Cl)ccc2F)CC3)CC1	74%[5.79 µM]
COCCNC(=O)[C@@H]1C[C@@H](O)CN1C1CCN(C(=O)CN2CCCCCC2)CC1	-8%
COc1cccc(CC(=O)N2CCCC(c3nc(CCOCC4CCCC4)no3)C2)c1 (stereo not drawn)	-26%
COc1cccc(CN2CC[C@@H]3C(=O)NCCCCCCN(Cc4ccncc4)[C@@H]3C2)n1	4µM*
COc1cc(OC)cc(OCC2CN(Cc3cccc(C(F)(F)F)c3)C(=O)c3c(ccnc3-c3ccc(OCC(=O)O)cc3)O2)c1 (stereo not drawn)	-8%
CC(NC(=O)c1cc2c(s1)CCN(C(=O)c1ccccc1)C2)c1ccc(F)cc1 (stereo not drawn)	-2%
COCCN1C(=O)c2ccccc2C(C(=O)Nc2nc(C)c(C)s2)C12CCCC2 (stereo not drawn)	7.9µM*
CNC(=O)[C@@H]1C[C@H](Oc2cccnc2)CN1C(=O)c1ccc(OC)c(F)c1	-13%
COc1cccc(N2C(=O)NC(=NC3CCCCC3)C23CCCN(Cc2ccsc2)C3)c1 (stereo not drawn)	11µM*
SMILES	Pf Dd2 growth
CS(=O)(=O)c1ccc2c(c1)nc1n2[C@@H](CNCc2ccncc2F)COC1	36%[44.1 µM]
Cc1nn(-c2ccccn2)c(C)c1[C@@H]1C=C[C@@H](NC(=O)CCC(=O)O)C1	i
O=C(Cn1ncc2c([nH]c3ccccc32)c1=O)NCC1CCN(Cc2ccc(F)cc2)CC1	i
CC(C)(C)C(=O)N1CCC(F)(c2nc(-c3ccncc3)no2)CC1	-16%
COCCC1(C(=O)O)CCCCC(=O)N1 (stereo not drawn)	32%
Cc1nn(-c2ccc(C(C)(C)C)cc2)c(C)c1[C@@H]1C=C[C@@H](NC(=O)Nc2ccccc2)C1	-13%[44.1 µM]
Cc1ccc(-n2c(C3CCN(C(=O)c4ccc(C#N)cc4)CC3)n[nH]c2=O)cc1	-2%
CCOC(=O)c1ccc(N2C(=O)c3[nH]nc(-c4ccc(C)cc4)c3C2c2ccc(O)c(OCC)c2)cc1 (stereo not drawn)	7.1µM*
O=C(C1CC1)N1CCc2nc(C3CC3)nc(-c3ccc(Cl)cc3)c2C1	-1%
COc1ccc(C2(C(=O)N3CCC4(CCCN(C)C4=O)C3)CCCC2)cc1 (stereo not drawn)	-8%
COc1ccccc1C1NC(=O)N(CC(=O)N2CCCC2)C2=C1C(=O)OC2 (stereo not drawn)	16%
Cc1ccc(-n2nc(C(=O)N3CCN(c4cc(Cl)ccc4C)CC3)c3c4ccccc4n(C)c3c2=O)cc1	6%
CCOC(=O)CC1c2cc(OCC)c(OCC)cc2CCN1C(=O)Nc1cccc(Cl)c1 (stereo not drawn)	-23%
O=C1CCC2(CCN1Cc1ccccc1)CCN(S(=O)(=O)c1cccs1)CC2	-7%
COc1ccc(C2C=C(c3ccccc3)Nc3nc(NS(=O)(=O)c4ccc(C)cc4)nn32)cc1 (stereo not drawn)	20%
CC1=C[C@@H](CNC(=O)C2CC2)[C@H](C(C)C)C[C@H]1Cc1nc2ccccc2n1C	i
COc1ccc(-n2c(SCC(=O)N3CCCc4ccccc43)nc3c([nH]c4ccccc43)c2=O)cc1	12%
CCc1nc(-c2c3n(c(=O)n(Cc4cc(F)cc(F)c4)c2=O)CCCC3)no1	i
CCNC(=O)N1CC(N(CC)C2CCOCC2)C1	20%
Cc1ccccc1NC(=O)c1c(NC(=O)C(F)(F)F)sc2c1CCCCC2	10µM*
O=C([C@@H]1C[C@H](F)CN1C(=O)c1ccccc1C(F)(F)F)N1CCOCC1	-11%
COc1ccc(C2Cn3nnc(C(=O)N4CCC(C(=O)NCc5cccc(C)c5)CC4)c3CO2)cc1 (stereo not drawn)	-17%
COc1cc(NC(=O)c2cnc(-c3ccc(C)cc3)nc2-c2ccncc2)cc(OC)c1	-14%
CC1CCC(NC(=O)C2CCN(C(=O)c3ncn4c3COC(c3ccc(F)cc3)C4)CC2)CC1 (stereo not drawn)	-6%
Cc1ccc(NC(=O)c2cc3n(n2)CC(c2ccc(Cl)cc2)OC3)cc1F (stereo not drawn)	-12%
SMILES	Pf Dd2 growth
Cc1c(Cl)c(C(=O)N2CCCC(C)(Cc3ccc4c(c3)OCO4)C2)nn1C (stereo not drawn)	-5%
CCOCCCNc1ncnc2c1CN(C1CCCNC1)C(=O)CN2C (stereo not drawn)	13%
CC(=O)N1Cc2ccccc2CC2(CCN(Cc3ccccn3)C2)C1 (stereo not drawn)	-13%
Cc1ccc(C)c(N2CCN(C(=O)c3ccc4c(c3)N(Cc3ccc(F)cc3)C(=O)c3ccccc3S4=O)CC2)c1 (stereo not drawn)	-16%
COc1cccc(-c2cc(C3CCN(C(=O)Nc4ccccc4OC)CC3)[nH]n2)c1	-19%
Cc1cc(S(=O)(=O)C(CNC(=O)c2ccc(OC(C)C)cc2)c2cccs2)ccc1F (stereo not drawn)	5µM*
COCCN1C(=O)[C@@H]2C[C@@H](CN2C(=O)C2CCOCC2)Oc2ccccc21	27%[44.1 µM]
CC(C)(C)OC(=O)N1CCC(c2c(C(=O)N3CCN(c4ccccc4F)CC3)cnn2-c2ccccc2Cl)CC1	13µM*
COCCN1CC(CNc2nc(CCN)nc3sc(C)c(C)c23)CC1=O (stereo not drawn)	-1%
COCC(=O)N1CCCC(C(=O)N2CCN(c3ccccc3OC)CC2)CCNC(=O)CC1 (stereo not drawn)	7%
Cc1ccc2nc(C3CCN(Cc4cccc(-c5cccnc5)c4)CC3)[nH]c(=O)c2c1	8.9µM*!
CN1CCN(C(=O)CC[C@H]2CNC(=O)[C@@H]3[C@@H](CCN3C3CCOCC3)N2C)CC1	1%[44.1 µM]
Cc1ccc(-c2nnc(Nc3cccc(Br)c3)c3ccccc23)cc1S(=O)(=O)N1CCN(C)CC1	7.9µM*
CN(C)c1ccc(CN2CC(Oc3ccc4c(c3)OCO4)C2)cc1	1%
NCc1cccc(-c2cc(F)cc(F)c2)c1	10µM*
COc1ccccc1CN1CC(c2noc(CC3CCCC3)n2)CC1=O (stereo not drawn)	0%
